Screening data (PubChem BioAssay)
Most compounds without a hit are left out; they make up all but 6.2% or so of the library.
RORg inh – inhibitors of mouse ROR gamma transcriptional activity; Drosophila S2 Gal4-RORgamma UAS-luciferase reporter, 20 h; 310,000 compounds, 5.4% hits; P51450; Potency, µM (top dose mostly 53.6 µM), usual class: inhibitors; also: nearly all actives have a fitted effect of over 60% in size
Target sequence (P51450 whole entry, looked up, the tested form may be a part): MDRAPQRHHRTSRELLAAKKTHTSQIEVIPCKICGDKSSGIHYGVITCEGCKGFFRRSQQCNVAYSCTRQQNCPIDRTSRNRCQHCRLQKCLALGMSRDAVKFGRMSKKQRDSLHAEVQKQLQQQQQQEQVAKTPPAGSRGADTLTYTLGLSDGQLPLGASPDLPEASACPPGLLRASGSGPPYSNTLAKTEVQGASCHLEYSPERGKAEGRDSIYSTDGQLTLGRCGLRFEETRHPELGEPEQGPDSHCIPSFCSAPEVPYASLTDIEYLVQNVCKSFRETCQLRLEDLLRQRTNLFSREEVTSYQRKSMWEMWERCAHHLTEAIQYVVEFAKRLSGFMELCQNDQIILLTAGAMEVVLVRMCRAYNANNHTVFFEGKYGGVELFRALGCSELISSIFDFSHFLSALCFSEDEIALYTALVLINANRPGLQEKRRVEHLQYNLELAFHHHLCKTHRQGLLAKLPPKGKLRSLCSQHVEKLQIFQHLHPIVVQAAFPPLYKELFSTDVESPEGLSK
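ROR gamma transcriptional activity was tracked as Gal4-UAS luciferase output in stably transfected Drosophila Schneider cells, with compound added 1 hr before 700 uM copper sulfate induction and a 20 hr ambient-temperature incubation.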
Gal4-VP16 FLuc – counter-screen for ROR gamma inhibitors: Gal4-VP16 reporter | AID 2546 | Drosophila S2 Gal4-VP16 UAS-luciferase, luminescence, 20 h | Potency, µM (series often up to 53.6 µM), actives largely listed as inhibitors | 310,000 compounds, 3.5% hits;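 also: Gal4-VP16 expression switched on by copper sulfate through the metallothionein promoter; nearly all actives have a fitted effect of over 50% in size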
KinaseGlo FLuc – blocks Kinase-Glo luciferase, a counter-screen artifact; 200,000 compounds, 0.28% hits; Kinase-Glo luciferase, ATP luminescence, 8 min; Potency, µM (top dose mostly 38.3 µM), actives largely listed as inhibitors; also: nearly all actives have a fitted effect of over 60% in size
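Light output from Kinase-Glo luciferase with luciferin and 10 uM ATP in 50 mM imidazole pH 7.2, KCl, MgCl2, Tween 20, BSA; compound pin-delivered, 8-min ambient incubation, then luminescence read.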
Of the large screens only hits and unclear results are named; the others gave an inactive call. Calls follow the shape of the dose curve; as a rule, active = well fitted curve in the direction sought with a large enough effect; inconclusive = small, poorly fitted or top-dose-only effect, or another doubt; inactive = no such curve, though single readings can be large; an effect the other way counts as inactive or inconclusive.

O=C(NC(c1cccnc1)C(F)(F)F)c1cc(COc2ccc3c(c2)CCCC3)on1 (configuration not stated)	RORg inh inconclusive, Gal4-VP16 FLuc 7.1µM (no result: KinaseGlo FLuc)
COc1ccc(C)cc1NC(=O)NC1CCCCCCC1	none (no result: KinaseGlo FLuc)
COc1cc(OC)c(/C=N/NC(=O)c2ccncc2)cc1Br	none
O=C(Nc1ccccn1)C1COc2ccccc2O1 (configuration not stated)	none
CCOc1ccc2nc(N=NC3=C(O)CC(C)(C)CC3=O)sc2c1	RORg inh 2.2µM
O=C(NC(=O)N1CCN(c2cccc(Cl)c2)CC1)c1ccccc1	none
Oc1ccc(Br)cc1-c1n[nH]c(=S)n1Cc1ccccc1	RORg inh 10µM (no result: KinaseGlo FLuc)
CCN(CC)CCNC(=O)c1ccc(Cl)c(S(=O)(=O)Nc2ccc(Cl)cc2)c1	RORg inh inconclusive, Gal4-VP16 FLuc 20µM
CC(C)c1cc(C(=O)N/N=C/C=C/c2ccccc2)n[nH]1	RORg inh inconclusive, Gal4-VP16 FLuc 20µM
Cn1c(/C(C#N)=C(\O)c2ccc([N+](=O)[O-])cc2)nc2ccccc21	none
CC(NCc1cccc(OCc2ccccc2)c1)C(O)c1ccccc1 (configuration not stated)	RORg inh inconclusive
Cn1c(SCc2ccccc2Cl)nc2ccccc21	RORg inh inconclusive
CC(C)=CCn1cnc2c1c(=O)n(C)c(=O)n2C	none
Cc1nnc(NC(=O)CSc2nnc(CNC(=O)c3ccc(S(=O)(=O)N(C)C)cc3)o2)s1	none (no result: KinaseGlo FLuc)
COc1ccc(NC(=O)c2ccccc2SC)c(OC)c1	none
O=C(N/N=C/c1cccs1)c1cc(-c2ccncc2)nc2ccccc12	RORg inh 5µM, Gal4-VP16 FLuc 7.1µM
CC1=CC(=O)C2=C(C)C[C@@H]3OC(=O)[C@@H](C)[C@H]3C=C12	none
Cc1ccc(NC(=O)NCCSc2ccc(C)cc2)cc1	none
O=S(=O)(CCN1CCN(C(c2ccccc2)c2ccccc2)CC1)C(F)(F)F	RORg inh inconclusive, Gal4-VP16 FLuc 15.8µM
O=C(NNC(=S)NC(=O)c1sc2ccccc2c1Cl)c1ccc(Cl)cc1	RORg inh 5µM, Gal4-VP16 FLuc 13µM
Cc1ccc(C(=O)N/N=C/c2c(O)ccc3ccccc23)cn1	RORg inh 5µM, Gal4-VP16 FLuc 7.1µM (no result: KinaseGlo FLuc)
C=CCn1c(C)c(C(C)=O)c(N2CCCC2)nc1=S	none
Cc1ccc(C(=O)N/N=C/c2ccc(-c3cccc(C(F)(F)F)c3)o2)cn1	RORg inh 3.55µM, Gal4-VP16 FLuc 10µM (no result: KinaseGlo FLuc)
O=C(c1ccncc1)N1N=C(c2ccc(Br)cc2)CC1c1ccccc1O (configuration not stated)	none (no result: KinaseGlo FLuc)
COc1ccccc1-c1cc(C(=O)N/N=C/c2cccs2)c2ccccc2n1	RORg inh 4.5µM, Gal4-VP16 FLuc 5.6µM
CC(Cc1cccs1)NC(=O)c1cccs1 (configuration not stated)	none
Cc1ccc(NC(=S)Nc2cccc3ccccc23)cc1	RORg inh 2µM, Gal4-VP16 FLuc 5.6µM (no result: KinaseGlo FLuc)
CCCn1c(=S)[nH]c2ccccc2c1=O	RORg inh 2.8µM, Gal4-VP16 FLuc 7.9µM
Cc1cc(OC(C)C(=O)N2CCN(c3ccc(F)cc3)CC2)c2c(C)c(C)c(=O)oc2c1 (configuration not stated)	none (no result: KinaseGlo FLuc)
O=C(N/N=C/C=C/c1ccccc1)c1ccccc1Br	RORg inh 3.16µM, Gal4-VP16 FLuc inconclusive
CO/N=C(/CS(=O)(=O)Cc1ccccc1Cl)c1ccc(Cl)cc1Cl	RORg inh inconclusive, Gal4-VP16 FLuc inconclusive
COC(=O)[C@H](CCSC)NC(=O)c1ccc(NC[C@@H](N)CS)cc1-c1ccccc1	none (no result: KinaseGlo FLuc)
C=C(C)C(O)/C=C/c1ccc(OC)cc1 (configuration not stated)	none (no result: KinaseGlo FLuc)
N#C/C(=C\C=C\c1ccccc1[N+](=O)[O-])C(=O)NCc1ccccc1	RORg inh 14µM, Gal4-VP16 FLuc inconclusive (no result: KinaseGlo FLuc)
CCOC(=O)c1csc(N/N=C2\CCCc3ccccc32)n1	RORg inh inconclusive (no result: KinaseGlo FLuc)
CC(=O)O[C@@H]1CC[C@]2(C)C(=C[C@@H]([C@@H]3C=C4C[C@@H](OC(C)=O)CC[C@]4(C)C4=C3[C@H]3C[C@@H]5O[C@@]6(CC[C@H](C)CO6)[C@@H](C)[C@@H]5[C@@]3(C)CC4)C3=C2CC[C@@]2(C)[C@H]4[C@@H](C)[C@]5(CC[C@H](C)CO5)O[C@@H]4C[C@H]32)C1	none (no result: RORg inh, Gal4-VP16 FLuc)
NC(=S)N/N=C\c1ccc(-c2cccc(Cl)c2Cl)o1	RORg inh 0.891µM, Gal4-VP16 FLuc 1.12µM
CCc1cc(-c2n[nH]c(C)c2-c2nc3ccccc3s2)c(O)cc1OCC(=O)NN	none
Cc1nc(-c2ccc([N+](=O)[O-])cc2)nc2[nH]ccc(=O)c12	RORg inh inconclusive (no result: KinaseGlo FLuc)
COc1cccc(C(=O)Nc2nc(C)cs2)c1	RORg inh inconclusive
Cc1ccc2nc(N)[nH]c(=O)c2c1Sc1ccncc1	none (no result: KinaseGlo FLuc)
COc1cc(C[C@H](C)[C@H](C)Cc2ccc3c(c2)OCO3)ccc1O	none (no result: KinaseGlo FLuc)
COc1ccc(Br)cc1/C=N/NC(=O)c1ccc2nc[nH]c2c1	none (no result: KinaseGlo FLuc)
COc1cc(NC(=O)C2CCN(c3cnccn3)CC2)cc(OC)c1OC	none (no result: KinaseGlo FLuc)
COc1ccc(-c2c(-c3ccc(O)cc3O)n[nH]c2C)cc1OC	none
O=C(N/N=C1\NC(=O)C(CO)(CO)S1)c1ccccc1	none (no result: KinaseGlo FLuc)
CC(=O)c1ccc(NC(=O)Nc2ncn(Cc3cccc(C)c3)n2)cc1	RORg inh inconclusive
S=C(NCCc1ccccc1)NCc1cccc(Cl)c1	none (no result: KinaseGlo FLuc)
CCOC(=O)c1ccc(NC(=S)NC2CCCC2)cc1	RORg inh inconclusive, Gal4-VP16 FLuc inconclusive
COc1ccc(C(=O)NC(=S)N2CCN(c3ccccc3OC)CC2)cc1OC	RORg inh 2.82µM, Gal4-VP16 FLuc 5.01µM (no result: KinaseGlo FLuc)
CCOc1ccc(S(=O)(=O)n2nnc3ccccc32)cc1C(C)C	none
Cc1ccc(C(C)C)cc1S(=O)(=O)Nc1cccnc1	none (no result: KinaseGlo FLuc)
CC(C)[C@@H](C(=O)NCC1CCCO1)N1C(=O)N2CCc3c([nH]c4ccccc34)[C@@]2(C)C1=O (some centres not stated)	none (no result: KinaseGlo FLuc)
O=C(Nc1cccc(NC(=S)NC(=O)c2cccs2)c1)c1ccccc1	RORg inh 10µM, Gal4-VP16 FLuc inconclusive
C=C1CCN(C(CC(C)C)C(=O)NCCCc2ccccc2)S(=O)(=O)c2ccccc21 (configuration not stated)	RORg inh inconclusive (no result: KinaseGlo FLuc)
O=C(N/N=C/c1ccc2nccnc2c1)c1cccc([N+](=O)[O-])c1	none
COc1ccc(OCC(=O)N/N=C(\C)c2ccc(OC)cc2)cc1	none
CSc1ccccc1NC(=S)Nc1cc(C)cc(C)c1	RORg inh 6.3µM, Gal4-VP16 FLuc 14µM
CCCCCCC(O)C/C=C/CCCCCCCC(=O)O (configuration not stated)	none (no result: KinaseGlo FLuc)
